Measurements: PubChem BioAssay (NCI)
Where “and” joins values, the source holds several entries; their conditions need not be identical. Equal values may be shown once. This is part of a sample that, as a whole, favours compounds with a hit. Of some 79,000 tested, about 15% had one in any assay. Some structures have more than one record in an assay (separate samples or runs), and their calls can disagree. Calls of active or inactive are those of the source. Rule as the data show it: active = growth inhibition above about 70%; inactive = the rest.

Assay: NCI Yeast Anticancer Drug Screen. Data for the cln2 rad14 strain (AID 165);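 also: 0% = growth equal to vehicle treated cultures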
Details: S. cerevisiae cln2 rad14 strain, stronger effect = higher value
Experimental: Growth inhibition of yeast strains with defined genetic alterations is measured as a screen for potential anti-cancer activity. Selected strains with alterations in DNA damage repair or cell cycle control were exposed to compounds and growth inhibition was measured relative to vehicle treated controls. The strain used in this assay is cln2 rad14

[1] = at 5.0 µM (retest, dose inferred, filed as 0.5)
[2] = at 50.0 µM (retest, dose inferred, filed as 5.0)

Compound | growth inhibition [1] | growth inhibition [2] | growth inhibition (at 50.0 µM)
COc1cccc(-c2nnc(-c3ccccc3)o2)c1 | 73% (active) and 21% (inactive) | 18% (inactive) and 98% (active) | 32.5% (inactive) and 80.2% (active)
O=C1c2cccc(O)c2C(=O)c2cccc(O)c21 | 4% (inactive) | 24% (inactive) | 12.4% (inactive) and -23.5% (inactive)
NC1=C(Cl)C(=O)c2ccccc2C1=O | 15% (inactive) and 4% (inactive) | 61% (inactive) and 97% (active) | 76.7% (active) and 78.8% (active)
OC(CN1CCCC2CCCCC21)c1cc2ccccc2c2ccccc12 (configuration not stated) | -2% (inactive) | 94% (active) and 99% (active) | 99% (active) and 98.2% (active)
CC(=O)Nc1ccc(S(=O)(=O)N(CCO)CCO)cc1 | 0% (inactive) | 1% (inactive) | 57% (inactive)
CCOc1ccc(N/N=C(\CCC(=O)O)C(=O)O)cc1 | -64% (inactive) | 94% (active) | 94.1% (active)
CSc1ccc(N2C(=O)CSC2=S)cc1Cl | -1% (inactive) | -4% (inactive) | 29.1% (inactive)
O=C1c2ccccc2C(=O)c2cc(S(=O)(=O)O)ccc21 | 6% (inactive) | 30% (inactive) | -26.8% (inactive) and 9.95% (inactive)
Clc1ccc(CN2CCCN(Cc3ccc(Cl)cc3)C2c2cc3ccccc3c3ccccc23)cc1 | 22% (inactive) | 96% (active) | 33.1% (inactive)
CCCCCCCCCCCCN | 73% (active) | 100% (active) | 26.6% (inactive)
c1ccc(N=c2cnc3c(ccc4ccccc43)o2)cc1 | 99% (active) | 98% (active) | 98.6% (active)
Oc1c(Cl)c(Cl)c(Cl)c2ccccc12 | 39% (inactive) | 94% (active) | 53.4% (inactive)
CCOC(=O)C(CN)(c1ccccc1)c1ccccc1 | 2% (inactive) | -12% (inactive) | 43.8% (inactive)
O=C1OC(c2ccc(O)cc2)(c2ccc(O)cc2)c2cccc3cccc1c23 | 14% (inactive) | 99% (active) | 98.9% (active)
